Data on 28 compounds can be found in PubChem BioAssay (NCATS).

The structures appear in SMILES notation. Records with an inconclusive call do not appear. Values without a mark were called inactive. Calls of active or inactive are those of the source. Calls follow the shape of the dose curve; as a rule, active = well fitted cell-killing curve with a large enough effect; inconclusive = small, poorly fitted or top-dose-only effect, or effect the other way; inactive = no such curve, though single readings can be large or run the other way.
Potency is read from the fitted curve at half-maximal effect.

A short description of the assay: Viability qHTS for spleen associated tyrosine kinase inhibitor (SYKi) naive MV4-11 cells (AID 1963823). Also: nearly all actives have a fitted effect of over 40% in size. The settings on record: MV4-11 AML viability, CellTiter-Glo luminescence, 72 h; series mostly up to 45 µM; viability (% of control): at the top concentration. The method, boiled down:
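Compounds were dispensed acoustically onto plates, MV4-11 cells (SYKi-naive) added at 500 per well, and plates incubated 72 hr at 37 C. CellTiter-Glo was added and luminescence measured after 10 min.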
For orientation: qHTS replaces the single test concentration by a dilution series.
In the case of `C[C@@H]1CCC2C(C)(C)[C@H](O)CC[C@]2(C)[C@@]12Cc1c(O)cc3c(c1O2)CNC3=O` (stereo partly drawn), the “viability (% of control)” value is 5.25%. Same read-out and setting: under `CC1=C(C(=O)O[C@@H]2O[C@H](COC3OCC(O)C(O)C3O)[C@@H](O)[C@H](O)[C@H]2O)C(C)(C)CCC1` (stereo partly drawn) stands 61.4% [at 17.3 µM]. Still for that read-out and setting: the same measure for `CSc1cc2c(s1)c1cnn(Cc3ccccc3F)c(=O)c1n2C`: 74.2%. Regarding `C[C@@H]1O[C@@H](O[C@H]2[C@H](O[C@H]3[C@H](O)[C@@H](C(=O)O)O[C@@H](O[C@H]4CC[C@@]5(C)C(CC[C@]6(C)C5CC[C@]57OC[C@@]8(CCC(C)(C)CC85)[C@H](O)C[C@]76C)C4(C)C)[C@@H]3O[C@@H]3O[C@H](CO)[C@@H](O[C@@H]4OC[C@@H](O)[C@H](O)[C@H]4O)[C@H](O)[C@H]3O)O[C@H](CO)[C@H](O)[C@@H]2O)[C@H](O)[C@H](O)[C@H]1O` (stereo partly drawn), the viability (% of control) is 77.6% [at 9.25 µM]. On to `O=C(CCc1nnc2n(Cc3ccc(Cl)cc3)c(=O)c3ccccc3n12)NCCC1=CCCCC1`, for which the “viability (% of control)” value was 79.8%. In the case of `Nc1ccc(-c2cnc(N)c(-c3ccc(Cl)cc3)c2)cn1`, the Potency is 5.8 µM (active). Regarding `CC1CCC23COC(=O)C2=CC(O)CC3C1(C)CCC1=CC(O)OC1=O` (stereo not drawn), the “viability (% of control)” value was 78.1%.

As for `C/C=C/C=C/C(CC(=O)O)Nc1ccc(C=O)cc1` (stereo not drawn), the “viability (% of control)” value was 61.4%. Turning to `Cc1cc(NC(=O)c2cccc(NC(=O)/C=C/CN(C)C)c2)ccc1Nc1nccc(-c2cccnc2)n1`, the Potency was 2.06 µM (active).

For the compound `C=C[C@H]1[C@H](O[C@@H]2O[C@H](CO)[C@@H](O)[C@H](O)[C@H]2O)OC=C(C(=O)OC)[C@H]1C[C@@H]1c2cc(O)c(O)cc2CCN1C(C)=O`, the “viability (% of control)” value was 80% [at 17.3 µM]. Same read-out and setting: under `Cc1cc(O)cc(O[C@@H]2O[C@H](CO)[C@@H](O)[C@H](O)[C@H]2O)c1` stands 61.3%. For `O=C(Nc1ccccc1)c1ccc(Nc2nnc(-c3ccc(O)cc3)c3ccccc23)cc1`, the Potency was 16.4 µM (active). As to `CC1CCC2(C)C(CC(O)C(O)C23CO3)C1(C)CCC1=CC(O)OC1=O` (stereo not drawn), the “viability (% of control)” value is 73%. The same measure, in the same setting: under `CCC(CCO[C@@H]1O[C@H](CO[C@H]2OC[C@](O)(CO)[C@H]2O)[C@@H](O)[C@H](O)[C@H]1O)C(C)(C)O` (stereo partly drawn) stands 75.2% [at 17.3 µM]. Same read-out and setting: the same measure for `NC(=O)c1ccc(OCC2NC(=O)C3CCCN3C2=O)cc1` (stereo not drawn): 66.2%.

With `C=CC(C)(C)c1[nH]c2ccccc2c1C[C@@H]1NC(=O)[C@H](C)NC1=O`, the “viability (% of control)” value was 79.1%.

Regarding `O=C(C[C@@H]1C(C(=O)O)=CO[C@@H](O[C@@H]2O[C@H](CO)[C@@H](O)[C@H](O)[C@H]2O)/C1=C\CO)OCCc1ccc(O)c(O)c1`, the “viability (% of control)” value was 82.3% [at 17.3 µM]. On to `Cc1ncc(Cl)cc1NCc1ccc(C(=O)NC(CC2CCCC2)C(=O)NC2CC2)s1` (stereo not drawn), for which the Potency was 20.6 µM (active). Still for that read-out and setting: the same measure for `CC(C)(C#N)c1ccc(N2C(=O)OCc3cnc4ccc(-c5cnc6ccccc6c5)cc4c32)cc1`: 1.03 µM (active). In the case of `O=C(OC[C@H]1O[C@H](O[C@H]2CO[C@H](CO)[C@@H](O)[C@@H]2O)[C@H](O)[C@@H](O)[C@H]1O)c1ccccc1`, the “viability (% of control)” value is 68.8% [at 17.3 µM]. The same measure, in the same setting: under `COC(=O)C1=COC(O[C@@H]2O[C@H](CO)[C@@H](O)[C@H](O)[C@H]2O)C2C(C)C(=O)CC12` (stereo partly drawn) stands 71.4%; under `CCCC(=O)Nc1cccc(NC(=O)c2ccccc2Br)c1`, 85%; under `C=C[C@H]1[C@H](O[C@@H]2O[C@H](CO)[C@@H](O)[C@H](O)[C@H]2O)OC=C(C(=O)OC)[C@H]1CC(=O)O`, 86.5%. The same measure, in the same setting: the same measure for `Cn1cnc2c(NCc3ccccc3)nc(NCCO)nc21`: 97.2%. As to `CC(=O)O[C@]1(C(C)=O)CC[C@H]2[C@@H]3CCC4=CC(=O)CCC4=C3[C@@H](c3ccc(N(C)C)cc3)C[C@@]21C`, the Potency is 25.9 µM (active). Consider `COC(=O)C1=COC(OC2OC(CO)C(O)C(O)C2O)C2C(C)C(OC(=O)/C=C/c3ccc(O)cc3)C(O)C12` (stereo not drawn), for which the “viability (% of control)” value is 39.9% [at 17.3 µM]. Same read-out and setting: the same measure for `CC(=O)O[C@@H]1[C@H](O[C@@H]2O[C@H](CO)[C@@H](O)[C@H](O)[C@H]2O)[C@@H](O[C@@H]2O[C@@H](C)[C@H](O)[C@@H](O[C@@H]3O[C@H](CO)[C@@H](O)[C@H](O)[C@H]3O)[C@H]2O)[C@H](OC(=O)[C@]23CCC(C)(C)C[C@H]2C2=CCC4[C@@]5(C)C[C@H](O)[C@H](O[C@@H]6O[C@H](C(=O)O)[C@@H](O)[C@H](O)[C@H]6O)[C@@](C)(C(=O)O)C5CC[C@@]4(C)[C@]2(C)CC3)O[C@@H]1C` (stereo partly drawn): 81.2% [at 9.25 µM]; for `C[C@@H]1O[C@@H](O[C@H]2[C@H](O[C@H]3[C@H](O[C@H]4CC[C@@]5(C)C(CC[C@]6(C)C5CC=C5[C@@H]7CC(C)(C)C[C@@H](O)[C@]7(C)CC[C@]56C)[C@@]4(C)CO)O[C@H](C(=O)O)[C@@H](O)[C@@H]3O)O[C@H](C(=O)O)[C@H](O)[C@@H]2O)[C@H](O)[C@H](O)[C@H]1O` (stereo partly drawn): 83.8% [at 9.25 µM].
